Bioassay records deposited in PubChem BioAssay by National Center for Advancing Translational Sciences (NCATS).
Sampled rows, rich in hits. Any-hit rate of the full collection: about 7.3%.
AmpC no deterg = qHTS Inhibitors of AmpC Beta-Lactamase (assay without detergent); AmpC nitrocefin hydrolysis, absorbance 480 nm, 0.0001% Triton; Potency, µM (top dose mostly 57.1 µM), hits mostly inhibitors; 330,000 compounds, 0.52% hits; AID 485341, 2010; also: nearly all actives have a fitted effect of over 20% in size
Target sequence (P00811 whole entry, looked up): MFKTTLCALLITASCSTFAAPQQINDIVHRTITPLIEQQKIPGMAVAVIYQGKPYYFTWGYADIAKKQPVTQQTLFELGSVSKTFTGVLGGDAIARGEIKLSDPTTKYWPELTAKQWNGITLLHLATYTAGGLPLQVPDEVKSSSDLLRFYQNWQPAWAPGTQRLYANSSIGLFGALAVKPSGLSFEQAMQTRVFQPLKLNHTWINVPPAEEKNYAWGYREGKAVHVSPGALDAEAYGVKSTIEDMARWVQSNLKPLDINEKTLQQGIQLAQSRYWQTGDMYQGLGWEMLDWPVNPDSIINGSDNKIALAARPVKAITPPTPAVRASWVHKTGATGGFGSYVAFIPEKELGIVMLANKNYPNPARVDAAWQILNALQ
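AmpC (5.3 nM in the dispensed reagent) in 20 mM phosphate pH 7.0 with 0.01% (detergent screen) or 0.0001% Triton X-100 was preincubated with compounds for 15 min at room temperature. Nitrocefin was then added from an 800 uM solution, and hydrolysis was followed at 480 nm.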
AmpC detergent = qHTS Inhibitors of AmpC Beta-Lactamase (assay with detergent) | AID 485294, 2010 | AmpC hydrolysis of nitrocefin, absorbance 480 nm, 0.01% Triton | P00811 | Potency, µM (doses to about 114 µM), hits mostly inhibitors | 370,000 compounds, 0.041% hits; also: nearly all actives have a fitted effect of over 25% in size
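20 mM phosphate pH 7.0 + 0.01% (detergent screen) or 0.0001% Triton X-100; 5.3 nM AmpC reagent; cpd preinc 15 min RT; nitrocefin (800 uM stock) to start; A480 q20 s × 4 min; Activity was normalised to no-enzyme and no-compound control wells.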
FMDV antiviral = High Throughput Screening for Foot and Mouth Disease Virus Antivirals | Potency, µM (top dose mostly 57.9 µM), most hits filed as inhibitors | FMDV antiviral cell-based qHTS | 410,000 compounds, 1.2% hits | AID 1159524, 2015; calls by dose curve; tested in HEK293T cells; also: read-out not given here; nearly all actives have a fitted effect of over 45% in size
HCV inh = qHTS Assay for Inhibitors of Hepatitis C Virus (HCV); Huh7.5.1 HCVcc-Cre infection, luciferase reporter, 44 h; Potency, µM (titrated, usually from 41.8 µM), most hits filed as inhibitors; 340,000 compounds, 3.4% hits; AID 651820, 2012
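Cells (1,000/well) were plated 4 h before compound, then infected with HCVcc-Cre virus (~0.5 moi). After 44 h further culture, infection was read as luciferase luminescence following a 15 min substrate incubation at room temperature.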
HCMV antiviral = qHTS Assay for inhibitors of the human cytomegalovirus (HCMV); HFF cells, HCMV-luciferase reporter, 72 h; active compounds read low; AID 1259415, 2018; activity change, negative = inhibition, % at 57.5 µM; 410,000 compounds, 4.5% hits; in the data active = activity change below about -60%; inconclusive = no clear call, values can overlap the other calls; inactive = above about -39%
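After 16 h attachment at 37C, HFF cells received test compound and HCMV-luciferase (1 PFU/cell); reporter luminescence read 72 h later, data normalized against buffer-only and known inhibitor Salinomycin.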
A number is an active result. Unless noted, calls follow the shape of the dose curve; as a rule, active = well fitted curve in the direction sought with a large enough effect; inconclusive = small, poorly fitted or top-dose-only effect, or another doubt; inactive = no such curve, though single readings can be large; an effect the other way counts as inactive or inconclusive.

`O=C1c2ccccc2C(=O)c2c1cccc2N1CCCC1` gave AmpC no deterg inactive, AmpC detergent inactive, FMDV antiviral inactive, HCV inh inconclusive and HCMV antiviral inactive.
`CCCNC(=O)c1ccc(-n2c(-c3ccccc3)cc3c2CCCCC3)cc1` gave AmpC detergent inactive, FMDV antiviral inactive and HCMV antiviral -87.1.
Cn1c(=O)c2cc(NC(=O)Nc3cccnc3)ccc2n1Cc1ccc(Cl)cc1 was read as FMDV antiviral inactive and HCMV antiviral -97.
For CCNc1ccc(Br)cc(C(=O)/C=C/c2c(Cl)cccc2Cl)c1=O the results were AmpC no deterg inactive, AmpC detergent inactive, FMDV antiviral 32µM and HCV inh 13µM.
`COc1ccc(NS(=O)(=O)c2ccc3oc(SC(C)C(N)=O)nc3c2)cc1` (stereo unspecified) gave AmpC no deterg inactive, AmpC detergent inactive, FMDV antiviral inactive and HCV inh 10µM.
CCn1nc(C)c2c(-c3ccccc3)cc(=O)n(C(C)C(=O)NCc3ccc(C)cc3)c21 (stereo unspecified) was read as AmpC detergent inactive, FMDV antiviral inactive and HCMV antiviral inactive.
CCOc1ccccc1NC(=O)c1cccc(NC(=O)c2ccco2)c1 was read as AmpC no deterg inactive, AmpC detergent inconclusive, FMDV antiviral inconclusive, HCV inh 3.16µM and HCMV antiviral inconclusive.
Screening COC(=O)c1ccc(C(=O)NC2CCSc3ccccc32)cc1 (stereo unspecified) returned AmpC no deterg inactive, AmpC detergent inactive, FMDV antiviral inactive, HCV inh inactive and HCMV antiviral inactive.
Screening Cc1noc(C)c1COC(=O)c1cccc(S(=O)(=O)N2c3ccccc3CC2C)c1 (stereo unspecified) returned AmpC no deterg inactive, AmpC detergent inactive, FMDV antiviral inconclusive, HCV inh 11.2µM and HCMV antiviral inactive.
Screening C=C(C)Cn1c(=O)c2c(nc3n2CC(C)CN3Cc2ccccc2)n(C)c1=O (stereo unspecified) returned AmpC no deterg inactive, AmpC detergent inactive, FMDV antiviral inactive, HCV inh inactive and HCMV antiviral inactive.
Screening N#CC1(NC(=O)COC(=O)c2ccccc2[N+](=O)[O-])CCCCC1 returned AmpC no deterg inactive, AmpC detergent inactive, FMDV antiviral inactive, HCV inh inactive and HCMV antiviral inactive.
CCNc1ccc(-c2nc(-c3ccccn3)no2)cc1[N+](=O)[O-] was read as AmpC detergent inactive, FMDV antiviral inactive and HCMV antiviral -106.
`CCN(CC)S(=O)(=O)c1ccc(NC=C(C#N)C#N)cc1` gave AmpC no deterg inactive, AmpC detergent inactive, FMDV antiviral inconclusive, HCV inh inactive and HCMV antiviral inconclusive.
O=Cc1ccc(Oc2ncccn2)cc1 was read as AmpC no deterg inactive, AmpC detergent inactive, FMDV antiviral inactive, HCV inh inactive and HCMV antiviral inactive.
For O=C1C2C3C=CC(C3)C2C(=O)N1c1ccc(N2CCN(c3ccccn3)CC2)c([N+](=O)[O-])c1 (stereo unspecified) the results were AmpC no deterg inactive, AmpC detergent inactive, FMDV antiviral inconclusive, HCV inh 10µM and HCMV antiviral -66.
Screening Cc1cc(NC2CCCCC2)nc(NCc2ccccc2)n1 returned AmpC no deterg inactive, AmpC detergent inactive, FMDV antiviral inconclusive, HCV inh inconclusive and HCMV antiviral -93.
`COc1ccc2oc(C(=O)Nc3nccs3)c(C)c2c1` gave AmpC no deterg inactive, AmpC detergent inconclusive, FMDV antiviral inactive, HCV inh inactive and HCMV antiviral inactive.
COCCCNC(=O)C1Cc2cc(S(=O)(=O)N3CCCC3)ccc2N1C(C)=O (stereo unspecified) was read as AmpC no deterg inactive, AmpC detergent inactive, FMDV antiviral inactive, HCV inh inactive and HCMV antiviral inactive.
Screening N#CCC(=O)N/N=C/c1ccc(Sc2nc3ccccc3s2)o1 returned AmpC no deterg inconclusive, AmpC detergent inactive, FMDV antiviral inactive, HCV inh inactive and HCMV antiviral -99.
For COc1cc(OC)c(N(C)S(=O)(=O)c2cccc(C(=O)OCC(=O)N(C)Cc3ccccc3)c2)cc1Cl the results were FMDV antiviral inactive, HCV inh 11µM and HCMV antiviral -63.
`CC1(C)C[C@@H]2C[C@@](C)(CN2C(=O)c2cc(COc3cccc(C(F)(F)F)c3)on2)C1` gave AmpC no deterg inactive, AmpC detergent inactive, FMDV antiviral inactive, HCV inh 10µM and HCMV antiviral inconclusive.
Screening O=C(c1ccc(Br)cc1)N(Cc1ccco1)C1CCS(=O)(=O)C1 (stereo unspecified) returned AmpC no deterg inactive, AmpC detergent inactive, FMDV antiviral inactive, HCV inh inactive and HCMV antiviral inactive.
For CCC(=O)Nc1ccc(C2C(=O)c3ccccc3C2=O)cc1 the results were AmpC no deterg inactive, AmpC detergent inactive, FMDV antiviral 20µM, HCV inh 2.82µM and HCMV antiviral inactive.
Screening C=CCc1cc(C)ccc1OCCOCCn1ccnc1 returned AmpC no deterg inactive, AmpC detergent inactive, FMDV antiviral inactive, HCV inh inconclusive and HCMV antiviral -63.2.
`COc1ccc(-c2nc3ccccc3s2)cc1NC(=O)c1cc2ccccc2o1` gave AmpC detergent inactive, FMDV antiviral inactive and HCMV antiviral inactive.
Screening CCOc1ccc(NC(=O)N(C2CCCCCC2)C2CCN(C(C)=O)CC2)cc1 returned AmpC no deterg inactive, AmpC detergent inactive, FMDV antiviral inactive, HCV inh inactive and HCMV antiviral inactive.
For COC(=O)c1ccc(S(=O)(=O)N2CCCN(Cc3ccccc3)CC2)n1C the results were AmpC no deterg inactive, AmpC detergent inactive, FMDV antiviral inactive, HCV inh inactive and HCMV antiviral inactive.
For COc1ccccc1CNS(=O)(=O)c1ccc(-c2cc(C)no2)cc1 the results were AmpC no deterg inactive, AmpC detergent inactive, FMDV antiviral inconclusive, HCV inh inconclusive and HCMV antiviral -60.4.
`CC(C)c1ccc(NC(=O)C(NS(=O)(=O)c2ccc3c(c2)CCC(=O)N3)c2ccccc2)cc1` (stereo unspecified) gave AmpC detergent inactive, FMDV antiviral inactive and HCMV antiviral inactive.
COc1ccc(N2CCN(C(=O)c3cc4c(C)nc5ccccc5c4o3)CC2)cc1 was read as AmpC no deterg inactive, AmpC detergent inactive, FMDV antiviral inconclusive, HCV inh inconclusive and HCMV antiviral -100.
`CCOc1ccccc1NC(=O)Cn1c(=O)n(Cc2nc(C)no2)c(=O)c2ccccc21` gave AmpC detergent inactive, FMDV antiviral inactive and HCMV antiviral inactive.
COc1cc(=O)n2c(c1C(=O)N(C)Cc1nccs1)CCN(Cc1c(F)ccc(F)c1F)CC2 was read as FMDV antiviral inactive.
`N=c1ncn(C2OC(CO)C(O)C2O)c2nc(Br)[nH]c12` (stereo unspecified) gave FMDV antiviral inactive and HCMV antiviral inactive.
O=C(CCN1CCOCC1)Nc1c(-c2ccccc2)c2cc(Br)ccc2[nH]c1=O was read as AmpC no deterg inactive, AmpC detergent inactive, FMDV antiviral inactive, HCV inh inactive and HCMV antiviral inactive.
CN1CCN(c2ccc(-c3cc(O)c4ncccc4c3)cc2)CC1 was read as AmpC no deterg inactive and AmpC detergent inactive.
For CCN(C(=O)CC(C)C)c1nnc(Cn2nnc3ccccc32)s1 the results were AmpC no deterg inactive, AmpC detergent inactive, FMDV antiviral inconclusive, HCV inh 13µM and HCMV antiviral inactive.
